This is a sample that favours compounds with a hit; in the whole collection about 2.2% have one here.
CCT modulator = High-Throughput Screening for Modulators of Cytosolic Chaperonin Activity; purified chaperonin ATPase assay, HTRF ADP detection, 30 min; activity change, % (concentration not given with the values), hits read low; 360,000 tested, 0.3% active; AID 651819, 2012; in the data active = activity change below about -30%; also: % is scaled to controls: 0 for no effect and ±100 for the full control effect
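We incubate TRiC, 40 or 20 nM final, with library compounds at 76 uM and 10 uM ATP for 30 min at 37 °C. ADP formed is detected with Transcreener HTRF reagents after 30 min at room temperature.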
uPA generation = qHTS for Inhibitors of Cell Surface uPA Generation. cell surface uPA generation assay, qHTS. Potency, µM (titrated, usually from 38.3 µM), for the others: top-dose activity change, negative = inhibition, hits mostly inhibitors. 330,000 tested, 0.31% active. AID 540303, 2011; active = well fitted inhibition curve with a large enough effect; inconclusive = small, poorly fitted or top-dose-only effect; inactive = no such curve, though single readings can be large or run the other way; tested in mouse RAW 264.7 cells; also: potency is read from the fitted curve at half-maximal effect; % is scaled to controls: 0 for no effect and ±100 for the full control effect; nearly all actives have a fitted effect of over 55% in size
HEK293 tox = qHTS of GLP-1 Receptor Inverse Agonists: Cytotox Screen; 410,000 tested, 0.13% active; Potency, µM (titrated, usually from 38.3 µM), inactives show at the top dose activity change, negative = inhibition, actives largely listed as inhibitors; HEK293 cAMP-luciferase reporter cells, luminescence, 24 h;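 also: loss of luciferase light is scored as toxicity; potency is read from the fitted curve at half-maximal effect; % is scaled to controls: 0 for no effect and ±100 for the full control effect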
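Quantitative HTS format, 1536 wells, 200 cells/uL seeded. Compounds: 23 nL, 24 h, 37 °C. Detection: luciferase reagent, luminescence at 12 min RT; decreased signal taken as cytotoxic.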
GLP-1R agonist = qHTS of GLP-1 Receptor Agonists; HEK293 GLP-1R CRE-luciferase, luminescence, 4-6 h; cells express a hypersensitive GLP-1R form; AID 624172, 2012; 380,000 tested, 0.007% active; Glucagon-like peptide 1 receptor (Homo sapiens), P43220; Potency, µM (series often up to 45.6 µM), for inactives: at the top dose activation, usual class: activators; also: potency is read from the fitted curve at half-maximal effect; % of control where 0% means no effect
Target sequence (P43220 whole entry, looked up): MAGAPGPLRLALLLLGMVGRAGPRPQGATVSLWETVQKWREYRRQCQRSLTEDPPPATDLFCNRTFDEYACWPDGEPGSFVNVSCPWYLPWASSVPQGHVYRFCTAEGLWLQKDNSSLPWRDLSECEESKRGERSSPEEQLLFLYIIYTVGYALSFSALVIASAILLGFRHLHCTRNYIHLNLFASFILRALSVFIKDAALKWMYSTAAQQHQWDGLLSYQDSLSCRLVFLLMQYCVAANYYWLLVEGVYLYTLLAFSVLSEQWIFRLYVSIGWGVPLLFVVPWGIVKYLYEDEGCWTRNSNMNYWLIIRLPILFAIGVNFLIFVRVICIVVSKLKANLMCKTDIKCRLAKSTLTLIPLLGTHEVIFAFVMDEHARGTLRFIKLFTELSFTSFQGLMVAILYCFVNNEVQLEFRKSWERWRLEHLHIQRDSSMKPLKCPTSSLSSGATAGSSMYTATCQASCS
GLP1R inv ag = qHTS of GLP-1 Receptor Inverse Agonists (Inhibition Mode); Potency, µM (titrated, usually from 38.3 µM), inactives show at the highest dose activity change, negative = inhibition, hits mostly inhibitors; 410,000 tested, 1.6% active; AID 624417, 2012; HEK293 GLP-1R CRE-luciferase, luminescence, 24 h; GLP-1R form is constitutively active; Glucagon-like peptide 1 receptor (Homo sapiens), P43220; also: potency is read from the fitted curve at half-maximal effect; % is scaled to controls: 0 for no effect and ±100 for the full control effect; nearly all actives have a fitted effect of over 55% in size
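Stable HEK293 clone (constitutively active GLP-1R + cAMP-response luciferase); 200 cells/uL plated, 12 h pre-culture, compound 24 hr, 37 deg C/5% CO2; detection reagent 12 min RT; luminescence.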
Mm-Cpn inhibitor = Inhibitors of TCP-1 ring complex (TRiC) of Methanococcus maripaludis (MmCpn): qHTS; Chaperonin Mm-Cpn (Methanococcus maripaludis); purified Mm-Cpn ATPase, ADP Transcreener TR-FRET; Potency, µM (doses to about 76.9 µM), inactives show at the top dose activity, negative = inhibition, hits mostly inhibitors; 330,000 tested, 0.031% active; also: potency is read from the fitted curve at half-maximal effect; % is scaled to controls: 0 for no effect and ±100 for the full control effect; nearly all actives have a fitted effect of over 80% in size
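Reaction buffer contained 30 mM Tris pH 7.4, 100 mM KCl, 5 mM MgCl2 and 1 mM DTT. Mm-CPN (25 nM final) hydrolysed 10 uM ATP over 30 min at 37°C; ADP was read by HTRF.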
The depositor's hits bear a star; u = inconclusive; x = no result shown. Unless noted, calls follow the shape of the dose curve; as a rule, active = well fitted curve in the direction sought with a large enough effect; inconclusive = small, poorly fitted or top-dose-only effect, or another doubt; inactive = no such curve, though single readings can be large; an effect the other way counts as inactive or inconclusive.

SMILES | CCT modulator | uPA generation | HEK293 tox | GLP-1R agonist | GLP1R inv ag | Mm-Cpn inhibitor
CCCCN(CC)C(=O)CSc1nc2n[nH]c(C)c2c(=N)n1-c1cccc(Cl)c1 | x | x | -6% | x | 1% | x
Cc1c(Cl)cccc1NC(=O)c1ccc2nc(C(C)C)oc2c1 | x | x | 1% | x | 1% | x
C#CCNC(=O)C[C@@H]1C[C@@]2(C(=O)OC)CC(C)(C)CC=C2N(Cc2ccco2)C1=O | x | x | -10% | x | 0% | x
Cc1cc(-c2ccc(C(C)C)c(S(=O)(=O)NCc3ccco3)c2)on1 | 1 | 0% | -5% | 21% | u | 0%
COc1ccccc1N1CCN(C(=O)c2ccc3[nH]c4c(c3c2)CCCC4)CC1 | -1 | -12% | 4% | 1% | 10µM* | 4%
CCN1C(N(C)CCc2cccs2)=N[C@@H](c2ccccc2)C(C(=O)OC)=C1C | -2 | u | u | 0% | 9% | -2%
Fc1ccc(-c2cc(C(F)(F)C(F)F)[nH]n2)cc1 | -37* | -4% | 1% | 5% | u | 0%
CN(CC(=O)NC(=O)NCc1ccccc1)CC(=O)Nc1ccc(Cl)c(C(F)(F)F)c1 | 0 | -4% | -25% | 8% | 7.9µM* | 0%
Cc1ccc(S(=O)(=O)N2CCCCC2C(=O)Nc2ccc(N(C)C)cc2)cc1 (stereo not drawn) | -2 | -1% | -13% | 11% | 7.1µM* | 0%
CCC(=O)NCCn1c(C)cc2ccccc21 | -2 | 11% | -8% | -1% | 2% | -5%
CCN1CCSc2ccc(C(=O)NCc3ccccc3Br)cc21 | 1 | 12% | 7% | 1% | 10µM* | -10%
Cc1cccc(C(=O)NCC(c2ccco2)N2CCc3ccccc32)c1 (stereo not drawn) | -1 | 1% | -8% | 16% | u | 3%
COc1cc(-c2nc3c[n+](CC(=O)c4ccccc4)ccc3n2C)cc(OC)c1OC | 1 | 0% | 5% | -3% | 0% | 0%
CC(NC(=O)c1ccc(-c2ccccc2)cc1)C(c1ccccc1)N1CCOCC1 (stereo not drawn) | 0 | u | -16% | 7% | 2µM* | -2%
Cc1ccc(C(c2nnnn2Cc2ccccc2)N2CCN(Cc3ccccc3)CC2)cc1 (stereo not drawn) | 1 | -10% | -25% | -9% | 10µM* | 1%
CC(C)(C)c1cc(C(=O)N2CCc3ccccc32)ccn1 | 1 | x | 1% | 14% | -17% | -2%
CCc1ccccc1Nc1nc(-c2cccnc2)cs1 | 0 | -8% | -13% | -6% | 11µM* | 0%
CCCCCNC(=O)C1CCC(Cn2c(=O)c3sccc3n(CC)c2=O)CC1 (stereo not drawn) | x | x | -1% | x | 9% | x
O=C(CC1CC2CCC1C2)OCC(=O)c1c[nH]c2ccccc12 (stereo not drawn) | 1 | 3% | -21% | 4% | 10µM* | 2%
CCCSc1ncc(Cl)c(C(=O)Nc2c(C(=O)c3ccc(C)cc3)oc3ccccc23)n1 | x | x | 1% | x | 3% | x
O=C(N/N=C/c1ccc[nH]1)c1ccc(COc2cccc3cccnc23)cc1 | -2 | -15% | u | 0% | u | 0%
CC(=O)NC1=C(NC2CCS(=O)(=O)C2)C(=O)c2ccccc2C1=O (stereo not drawn) | -44* | u | 13% | -5% | 14% | 0%
COc1ccc(C)cc1NC(=S)N1CC(C)OC(C)C1 (stereo not drawn) | -48* | 9% | 2% | -5% | 8% | -2%
O=c1c(=O)n(-c2ccc(F)c(F)c2)ccn1Cc1ccc(F)cc1Cl | x | x | 14% | x | 11% | x
